# Measurements: the OligoGym collection
# Target: CCDC102B
# Assay: pooled miR-30 sensor sort-seq; sequence = guide strand
# Settings: shRNA
# Also: reference of the scale not given here.
row,Sequence,sensor-assay potency score (higher = more potent)
1,TTGTTGAATAAATCAACACCAT,-0.659
2,TAATCTATTTTTCTTATCCAAA,-1.3
3,TTCAGCTCGAACTTTACTCCAT,0.199
4,TAACATTAGCTTCTAATGCCTC,-0.718
5,ATCAACACCATCTAGATTGGGC,0.0383
6,TTATTCTGAGTTGTCTTCCTTC,0.72
7,TTAACTCACAAATCACTCTGTC,0.63
8,TTTGTTAATACAACCTGCCATC,-1.01
9,TTCACCTGGATCTTCAGCCTTC,0.0425
10,TTGATGATTGTTGCATCTGGAA,-0.905
11,TTGCATTTCATCATTATGTTGA,0.234

# Target: CCDC105
# Assay: as above
# Settings: shRNA
row,Sequence,sensor-assay potency score (higher = more potent)
1,TTGGACTCGACCAACAACCGCT,-0.0723
2,TATATTTCGTACACCGGAGGAT,0.16
3,TTTTTCCATATCTCTCTCCATT,-1.2
4,TTCGCTGAGCCTGTGGTCGGTG,-0.476
5,TTCAGCTCCAAGGTCTCGCTCG,-0.194
6,TTGCGCACTTCGCTGAGCCTGT,-0.764
7,TTGAGTAGGACCTCTGATTTTT,-1.1
8,TAATCTTTCCTTCAGCTCCAAG,-0.875
9,TTTTCTGACCCTGTGTGCGTGG,-0.545
10,TATCTGCAGCTGTTGCTCCCGG,-0.913
11,TTTGCCATTTCTACCAAGGTGT,-0.502
12,TTAATCTTTCCTTCAGCTCCAA,0.0783

# Target: CCDC111
# Assay: as above
# Settings: shRNA
row,Sequence,sensor-assay potency score (higher = more potent)
1,TATTTCTTGTATAAACTCCGAG,-0.0493
2,TATAGTAAAACCAAAATTCAGC,-0.935
3,TAAACCAGTAATTCTTCTGGGA,0.0581
4,TTTGATGATTTATATAGCCGAA,-0.728
5,TTGTCGATGAAATAGTCTCCAG,-1.27
6,TTTTATTGAAAGAAAATCCTTG,0.279
7,TTGTAAACTCTTCTTCCTCTTT,-0.271
8,TAAAAGCTTGAGCTTGTCGATG,-0.777

# Target: CCDC124
# Assay: as above
# Settings: shRNA
row,Sequence,sensor-assay potency score (higher = more potent)
1,TTGTCGTCGTCCTTCCAGTAGG,-1.14
2,TTCTCTTGTTTGAGCCGCGGCA,-0.945
3,TTGTTTGAGCCGCGGCAGCTGG,-1.54
4,TTCTGCTTCTTGGCATCAGCGG,-0.999
5,TTGAGCTTGGAGTCCTCCTCCT,-0.0303
6,TTGAGCAGCTGTTTCAGCTGCG,0.469
7,TCTGCTTCTTGGCATCAGCGGC,-1.05
8,TTTCAGCTGCGACAGCCGCATG,-1.52
9,TGACGTGTTTGTCGTCGTCCTT,-0.925
